# Source: PubChem BioAssay (NCI)
# This is part of a sample that, as a whole, favours compounds with a hit. Of some 83,000 tested, about 20% had one in any assay.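 Step 1: grow cells in 96-well plates. Step 2: add test compound at a single concentration. Step 3: incubate 48 h. Step 4: record percent growth.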 Unmarked numbers belong to inactive results. Active and inactive are the calls of the source. Rule for the calls: active = growth percent below 10; inactive = the rest.
# Columns and labels:
# Assay in all cases: NCI-60 one-dose screen, 48 h (100 = growth as untreated, 0 = no growth, -100 = all killed)
# DU-145 prostate = conditions: 10 µM unless noted
# K-562 leukemia = conditions: 10 µM unless noted
# MALME-3M melanoma = conditions: 10 µM unless noted
# MDA-MB-231 breast = conditions: 10 µM unless noted
# RXF 393 renal = conditions: 10 µM unless noted
# SF-268 CNS = conditions: 10 µM unless noted
# SF-295 CNS = conditions: 10 µM unless noted
# SF-539 CNS = conditions: 10 µM unless noted
# UACC-257 melanoma = conditions: 10 µM unless noted
# M14 melanoma = conditions: 10 µM unless noted
# HCT-15 colon = conditions: 10 µM unless noted
# HT29 colon = conditions: 10 µM unless noted
# SNB-75 CNS = conditions: 10 µM unless noted
# SNB-19 CNS = conditions: 10 µM unless noted
# U251 CNS = conditions: 10 µM unless noted
# PC-3 prostate = conditions: 10 µM unless noted
# SK-MEL-5 melanoma = conditions: 10 µM unless noted
# UACC-62 melanoma = conditions: 10 µM unless noted
# LOX IMVI melanoma = conditions: 10 µM
# SK-MEL-28 melanoma = conditions: 10 µM unless noted
Structure (SMILES),growth (DU-145 prostate),growth (K-562 leukemia),growth (MALME-3M melanoma),growth (MDA-MB-231 breast),growth (RXF 393 renal),growth (SF-268 CNS),growth (SF-295 CNS),growth (SF-539 CNS),growth (UACC-257 melanoma),growth (M14 melanoma),growth (HCT-15 colon),growth (HT29 colon),growth (SNB-75 CNS),growth (SNB-19 CNS),growth (U251 CNS),growth (PC-3 prostate),growth (SK-MEL-5 melanoma),growth (UACC-62 melanoma),growth (LOX IMVI melanoma),growth (SK-MEL-28 melanoma)
O=C(Nc1ccc(Cl)c(Cl)c1)Nc1ccccc1O,118%,48.7%,114%,82.5%,101%,92.9%,75.5%,91.5%,78.2%,58.4%,78.5%,112%,67%,85.8%,85.7%,38.1%,74.5%,42.8%,70.4%,107%
CC(CSc1n[nH]c(=S)s1)c1ccccc1 (stereo not given),117%,103%,110%,103%,118%,109%,106%,119%,112%,106%,110%,126%,85.1%,102%,107%,102%,103%,108%,97.6%,116%
COc1cc(-c2ccc(-[n+]3nc(-c4ccc([N+](=O)[O-])cc4)nn3-c3ccc([N+](=O)[O-])cc3)c(OC)c2)ccc1-[n+]1nc(-c2ccc([N+](=O)[O-])cc2)nn1-c1ccc([N+](=O)[O-])cc1,-32.7% (active),3.89% (active),-44.6% (active),51.4%,-39.9% (active),-33.9% (active),-30.7% (active),-66.4% (active),-42.5% (active),58.3%,29.7%,-6.65% (active),-35.8% (active),40.8%,43.9%,47.9%,47.4%,85.9%,-75.5% (active),73.1%
CCCCCCCCCCCC[n+]1ccc(CCCCCCCCC)cc1,-83.6% (active),-37.4% (active),-76.4% (active),-81.1% (active),-78.9% (active),-79.2% (active),-51.3% (active),-80.7% (active),-18.4% (active),-82.6% (active),-48% (active),-84% (active),-70% (active),-74.5% (active),-94.6% (active),-51.6% (active),-96.8% (active),-76.9% (active),-94.6% (active),-70.9% (active)
O=C(NNc1ccccc1)OCc1ccccc1,69.1%,3.91% (active),121%,74.4%,119%,63%,58%,97.1%,92.4%,17.6%,73%,97.7%,114%,97.5%,80.4%,54.1%,101%,28.1%,20.8%,105%
COc1cc2c(c(OC)c1OC)-c1ccc(NCc3ccccc3)c(=O)cc1[C@@H](NC(C)=O)CC2,1.24% (active),2.48% (active),40.3%,-3.82% (active),51.8%,25.3%,-36.2% (active),0.134% (active),63.4%,13.6%,11.5%,-8.12% (active),32.9%,64.2%,19%,21.8%,-25% (active),24.9%,21.2%,42.2%
Oc1ccc(Br)cc1Sc1cc(Br)ccc1O,76.4%,49.2%,40.9%,56.7%,76.8%,55.3%,98.9%,45.3%,52.1%,39.9%,36.6%,116%,59.4%,41.3%,46.9%,65.4%,2.54% (active),7.3% (active),43.6%,38.9%
CCCCCCN(CCCCCC)CCCNc1nccc2ccccc12,26.5%,0.764% (active),-58.6% (active),1.89% (active),29.5%,33.2%,-50.8% (active),-23.2% (active),41.7%,-41.3% (active),17%,-11.6% (active),33.5%,20.3%,9.66% (active),20.4%,-91.3% (active),21.8%,-39.3% (active),13.1%
O=C(c1ccccc1)N(CCCl)C(=O)N(CCCl)C(=O)c1ccccc1,109%,95.5%,95.2%,82.1%,104%,102%,81.6%,94.7%,101%,101%,99.4%,97.4%,98.8%,90.5%,102%,88.5%,96.2%,93.8%,88.2%,106%
CCC(=O)c1cc([N+](=O)[O-])c(Br)s1,105%,44.5%,90.5%,103%,91%,96.6%,103%,88.5%,96.5%,71.6%,61%,41.6%,95.7%,99.8%,93.4%,101%,98.9%,105%,-41.2% (active),110%
O=C(O)c1cccc2cccc(-c3c4ccc(=O)c(O)c-4oc4c(O)c(O)ccc34)c12,98.2%,70.6%,102%,83%,94.4%,92.8%,103%,89.4%,110%,92.5%,105%,103%,89.6%,98.1%,99.5%,92.3%,94.6%,90.6%,90%,97.6%
CC1(C)CCCC2=C1C(=O)N(SC(Cl)(Cl)Cl)C2=O,102%,43.1%,75.9%,95.9%,90%,103%,84.5%,95.9%,97.2%,93.6%,85.9%,93.5%,96.9%,91.2%,93.8%,89.5%,98%,96.1%,83.9%,99.4%
CCCCCCCCCCCC(=O)OC(C)C(=O)NCCCC (stereo not given),105%,94.1%,96.4%,113%,107%,101%,102%,108%,96.4%,105%,106%,101%,105%,106%,93.7%,95.8%,102%,103%,93.6%,121%
S=C=Nc1ccc(N2CCOCC2)cc1,108%,89.6%,82.3%,97.3%,72.2%,99.9%,84.8%,89.5%,88.7%,93%,90.5%,86.3%,66.4%,91.8%,97.6%,90.1%,98.2%,82.1%,92.4%,92.5%
O=C1C=CC(=O)N1c1cccc2c1CCCC2,103%,57.1%,85.5%,106%,94.1%,101%,90.6%,105%,103%,110%,98.4%,102%,85.9%,92.6%,98.2%,98.9%,102%,99.3%,107%,99.1%
COC(=O)c1nc(=S)[nH]c(C(=O)OC)c1C(=O)c1ccc(Cl)c(Cl)c1,120%,113%,102%,102%,112%,111%,99.8%,102%,111%,107%,105%,112%,92.7%,105%,103%,106%,101%,102%,99.2%,124%
